# Test results: PubChem BioAssay (NCATS)
# Results filed as inconclusive are left out. Calls of active or inactive are those of the source. Unless noted, the call rests on the fitted dose curve; in most records, active means well fitted curve in either direction with a large enough effect (not every such curve was filed as active); inconclusive means small, poorly fitted or top-dose-only effect, or another doubt; inactive means flat fitted curve, though single readings scatter.
# Experiments:
# [1] = target: Lysosomal acid glucosylceramidase (Homo sapiens) (UniProt P04062); experiment: Glucocerebrosidase-p2 (AID 348; in the data active means potency below about 10 µM; further: potency means the concentration at half of the fitted maximal effect); conditions: purified GBA, blue fluorogenic substrate, 40 min
# Lysosomal acid glucosylceramidase (Homo sapiens), sequence (P04062 whole entry, looked up): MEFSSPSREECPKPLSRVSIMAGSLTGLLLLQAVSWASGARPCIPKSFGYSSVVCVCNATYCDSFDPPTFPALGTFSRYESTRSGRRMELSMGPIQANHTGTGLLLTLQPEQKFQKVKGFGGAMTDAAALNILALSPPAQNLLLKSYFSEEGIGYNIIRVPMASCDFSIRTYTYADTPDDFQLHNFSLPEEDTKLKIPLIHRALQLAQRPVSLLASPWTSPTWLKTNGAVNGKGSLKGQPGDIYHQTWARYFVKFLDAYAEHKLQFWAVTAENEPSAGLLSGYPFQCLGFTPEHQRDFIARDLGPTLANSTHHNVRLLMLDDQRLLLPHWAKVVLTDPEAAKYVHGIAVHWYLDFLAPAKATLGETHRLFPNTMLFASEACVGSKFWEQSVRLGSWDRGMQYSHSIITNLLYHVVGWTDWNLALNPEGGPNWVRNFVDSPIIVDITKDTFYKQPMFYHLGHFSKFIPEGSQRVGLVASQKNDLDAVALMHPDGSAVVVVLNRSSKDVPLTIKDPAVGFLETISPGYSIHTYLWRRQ
# Procedure, shortened: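 Compounds titrated from 0.6 nM upwards against 0.2 nM enzyme in pH 5.9 citric acid/KH2PO4, taurocholate, tween-20; blue fluorogenic substrate 80 uM, 40 min room temperature, stopped and read Ex 365/Em 440 for AC50.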
# [2] = AP1 Signaling Pathway (AID 357); conditions: ME-180 AP-1-bla reporter, EGF-induced, beta-lactamase ratio, 5 h; at 7.69 µM (top of the series) unless noted;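 further: ME-180 reporter cells stimulated with EGF at its EC50 level; on the % scale 0 is the no-effect control and ±100 the full control effect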
# Procedure, shortened: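 Modulation of EGF-driven AP-1 transcription was assessed with a beta-lactamase reporter in ME-180 cells. Compound and EC50 EGF were co-incubated 5 hours at 37 °C before 2.5-hour CCF4 loading at room temperature and dual-emission reading.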
# [3] = target: Cytochrome P450 1A2 (Homo sapiens) (UniProt P05177); experiment: p450-cyp1a2 (AID 410; calls by dose curve; further: potency means the concentration at half of the fitted maximal effect;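 on activity change, negative = inhibition: -100% = full effect of reference inhibitor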); conditions: recombinant CYP1A2, luciferin-ME demethylation, luminescence; series mostly up to 57 µM
# Cytochrome P450 1A2 (Homo sapiens), sequence (P05177 whole entry, looked up): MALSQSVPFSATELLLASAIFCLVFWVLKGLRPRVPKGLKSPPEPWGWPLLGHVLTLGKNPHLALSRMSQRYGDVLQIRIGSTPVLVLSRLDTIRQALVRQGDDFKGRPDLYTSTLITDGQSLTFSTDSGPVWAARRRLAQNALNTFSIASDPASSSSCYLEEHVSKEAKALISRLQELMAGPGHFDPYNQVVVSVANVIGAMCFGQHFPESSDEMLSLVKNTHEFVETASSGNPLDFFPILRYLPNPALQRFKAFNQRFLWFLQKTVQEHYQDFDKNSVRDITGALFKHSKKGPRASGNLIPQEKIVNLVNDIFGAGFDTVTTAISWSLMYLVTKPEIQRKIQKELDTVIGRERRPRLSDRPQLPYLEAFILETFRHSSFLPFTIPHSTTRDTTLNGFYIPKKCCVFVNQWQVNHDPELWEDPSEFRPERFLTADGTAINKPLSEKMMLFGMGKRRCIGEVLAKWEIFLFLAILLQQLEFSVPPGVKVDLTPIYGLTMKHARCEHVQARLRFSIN
# Procedure, shortened: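 Human CYP1A2 (20nM) demethylated Luciferin-ME at its Km (100uM) in 100mM KPO4. After 10 min compound preincubation, NADPH regeneration ran the reaction 60 min at room temperature. Luciferin was read by luminescence, normalized to 57 uM furafylline.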
# [4] = NFAT Signaling Pathway (AID 444); conditions: Jurkat NFAT-bla M1, carbachol, beta-lactamase ratio, 5 h; at 7.69 µM (top of the series) unless noted;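 further: carbachol stimulus at about its EC50 of 1 µM final; on the % scale 0 is the no-effect control and ±100 the full control effect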
# Procedure, shortened: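 Jurkat cells carrying an NFAT-driven β-lactamase reporter and co-transfected muscarinic M1 receptor were treated with compound plus carbachol (1 uM final, an EC50 level) for 5 h at 37 °C. CCF4 loading followed for 1 h at RT; 460/530 nm ratio gave %activity.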
# [5] = Stat Signaling Pathway (AID 446); conditions: ME-180 SIE beta-lactamase reporter, IL-6 stimulated, 5 h; at 7.69 µM (top of the series) unless noted;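 further: ME-180 cervical cancer cells given 40 pM IL-6 alongside compound; SIE-controlled beta-lactamase reporter measured as 460/530 nm FRET emission ratio; on the % scale 0 is the no-effect control and ±100 the full control effect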
# Procedure, shortened: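 ME-180 SIE-bla cells; overnight plating; cpd + IL-6 40 pM, 5 h, 37 C; LiveBLAzer 2.5 h RT; 460/530 nm emission ratio. Normalized to 300 pM IL-6 and 125 nM JAK inhibitor controls.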
# [6] = target: Glucocorticoid receptor (Homo sapiens) (UniProt P04150); experiment: GR-EFC Redistribution (AID 451; calls by dose curve; further: potency means the concentration at half of the fitted maximal effect); conditions: CHO-K1 GR-EFC translocation, beta-gal luminescence, 2 h
# Glucocorticoid receptor (Homo sapiens), sequence (P04150 whole entry, looked up, the tested form may be a part): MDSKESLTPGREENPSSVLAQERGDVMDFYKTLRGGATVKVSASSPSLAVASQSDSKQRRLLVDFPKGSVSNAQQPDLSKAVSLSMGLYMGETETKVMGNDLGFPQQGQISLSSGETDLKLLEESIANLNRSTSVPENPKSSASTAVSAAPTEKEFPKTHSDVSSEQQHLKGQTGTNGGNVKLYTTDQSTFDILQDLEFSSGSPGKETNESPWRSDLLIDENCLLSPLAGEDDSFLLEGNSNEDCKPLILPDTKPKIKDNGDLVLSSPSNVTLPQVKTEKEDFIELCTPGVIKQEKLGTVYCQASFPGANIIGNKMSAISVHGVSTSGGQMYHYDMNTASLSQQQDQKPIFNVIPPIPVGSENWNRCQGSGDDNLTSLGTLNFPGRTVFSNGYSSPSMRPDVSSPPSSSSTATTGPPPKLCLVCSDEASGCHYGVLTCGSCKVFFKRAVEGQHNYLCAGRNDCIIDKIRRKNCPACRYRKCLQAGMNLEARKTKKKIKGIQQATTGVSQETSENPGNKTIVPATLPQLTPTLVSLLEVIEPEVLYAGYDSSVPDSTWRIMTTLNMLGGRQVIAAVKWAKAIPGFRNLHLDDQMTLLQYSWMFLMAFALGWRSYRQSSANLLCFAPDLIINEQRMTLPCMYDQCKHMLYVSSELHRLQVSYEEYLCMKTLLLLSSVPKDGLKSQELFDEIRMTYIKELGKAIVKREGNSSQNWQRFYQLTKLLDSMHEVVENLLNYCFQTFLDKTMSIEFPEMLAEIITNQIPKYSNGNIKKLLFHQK
# Procedure, shortened: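 CHO-K1 cells stably expressing nuclear-localized β-gal enzyme acceptor and GR fused C-terminally to the enzyme donor fragment; ligand-driven nuclear translocation restores β-gal by complementation. Compounds titrated up to 46 uM final, 2 h at 37 °C; luminescence read.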
# [7] = target: Mitogen-activated protein kinase 10 (Mus musculus) (UniProt Q61831); experiment: JNK3 AlphaScreen Assay (AID 530); conditions: JNK3 lysate, c-Jun phosphorylation; series mostly up to 57.1 µM;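 further: kinase came from lysate of stimulated human HepG2 cells; signal reports phosphorylation of biotinylated GST-cJun 1-79 at Ser73 with 10 µM ATP; on the % scale 0 is the no-effect control and ±100 the full control effect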
# Procedure, shortened: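 JNK3 came from HepG2 lysates pre-activated with IL-1beta and TNF-alpha and phosphorylated biotinylated GST-cJun (1-79) at 10 uM ATP, pH 7.6, room temperature. Compounds were titrated. AlphaScreen signal used anti-phospho-cJun (Ser73) antibody.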
# [8] = target: 3',5'-cyclic-AMP phosphodiesterase 4B (Homo sapiens) (UniProt Q07343); experiment: qHTS Assay for Inhibitors of PDE-IV (AID 607; active means well fitted activation curve with a large enough effect in the main read-out, with a control signal flat, not every such curve was filed as active; further: % of control where 0% means no effect); conditions: HEK293 ACTOne CNG channel cells, membrane potential fluorescence; series mostly up to 22.9 µM
# 3',5'-cyclic-AMP phosphodiesterase 4B (Homo sapiens), sequence (Q07343 whole entry, looked up): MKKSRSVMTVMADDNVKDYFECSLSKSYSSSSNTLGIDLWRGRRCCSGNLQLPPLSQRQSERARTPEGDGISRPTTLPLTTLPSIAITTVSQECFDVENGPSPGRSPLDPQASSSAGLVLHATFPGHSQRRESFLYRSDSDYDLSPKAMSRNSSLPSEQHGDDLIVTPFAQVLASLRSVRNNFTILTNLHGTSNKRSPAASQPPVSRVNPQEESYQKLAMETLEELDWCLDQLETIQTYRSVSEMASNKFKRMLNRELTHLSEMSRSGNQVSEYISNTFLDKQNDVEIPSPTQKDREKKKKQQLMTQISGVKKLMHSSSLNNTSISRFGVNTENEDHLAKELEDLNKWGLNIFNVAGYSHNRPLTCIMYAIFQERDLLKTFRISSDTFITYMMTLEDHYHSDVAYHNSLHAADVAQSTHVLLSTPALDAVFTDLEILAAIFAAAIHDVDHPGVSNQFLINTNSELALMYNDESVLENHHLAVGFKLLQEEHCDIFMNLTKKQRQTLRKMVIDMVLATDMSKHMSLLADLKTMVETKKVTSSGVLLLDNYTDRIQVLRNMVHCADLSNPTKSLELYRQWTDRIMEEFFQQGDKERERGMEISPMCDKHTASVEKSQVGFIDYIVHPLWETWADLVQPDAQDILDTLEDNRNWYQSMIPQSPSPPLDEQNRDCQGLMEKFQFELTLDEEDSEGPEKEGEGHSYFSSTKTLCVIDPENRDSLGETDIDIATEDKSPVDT
# Procedure, shortened: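 ACTOne HEK293 cells carry a modified cAMP-gated CNG channel and express endogenous PDE4; plated 1000 cells/well, compounds up to 22.9 uM final. Membrane-potential dye fluorescence (ex 535/em 590) was read; parental cells received 10 uM forskolin + 100 uM RO 20-1724.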
# [9] = qHTS Assay for Lipid Storage Modulators (AID 1519; calls by dose curve); conditions: Drosophila S3 cells, BODIPY lipid droplet/cell ratio, laser cytometry, cells loaded with oleic acid; for activity change, negative = inhibition: at 57.5 µM (top of the series)
# Procedure, shortened: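 Cells seeded at 5,000 per well were treated with compounds over a concentration series and loaded with oleic acid (400 uM, as added). Lipid droplet fluorescence (488 nm excitation, 500-530 nm channel) was read by laser-scanning cytometry and normalized to 20 uM Triacsin C.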
# [10] = Primary qHTS for small molecule stabilizers of the endoplasmic reticulum resident proteome: Secreted ER Calcium Modulated Protein (SERCaMP) assay (AID 1508630; active means well fitted curve in the direction sought with a large enough effect; an effect the other way counts as inactive or inconclusive; further: on the % scale 0 is the no-effect control and ±100 the full control effect); conditions: SH-SY5Y GLuc-SERCaMP (Gaussia luciferase released on ER calcium loss) secretion, thapsigargin, luminescence; series mostly up to 38.4 µM
# Procedure, shortened: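 GLuc-SERCaMP-expressing SH-SY5Y cells, pretreated 16 h with compound, are challenged with thapsigargin to empty ER calcium stores; after 4 h, coelenterazine is added directly to the medium and luminescence is imaged.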
# [11] = target: Glucocorticoid receptor (Homo sapiens) (UniProt P04150); experiment: GR-GFP Redistribution (AID 450;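 active means compounds whose dose series gives a full or clear partial fitted curve of increased nuclear translocation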; further: potency means the concentration at half of the fitted maximal effect); conditions: U2OS GR-GFP nuclear translocation, laser cytometry, 2 h
# [12] = target: Cytochrome P450 3A4 (Homo sapiens) (UniProt P08684); experiment: qHTS Assay for Activators of Cytochrome P450 3A4 (AID 885; active means well fitted curve in the direction sought with a large enough effect; an effect the other way counts as inactive or inconclusive; further: nearly all actives have a fitted effect of over 65% in size); conditions: recombinant CYP3A4, Luciferin-PPXE luminescence, 60 min; series mostly up to 57.1 µM
# Cytochrome P450 3A4 (Homo sapiens), sequence (P08684 whole entry, looked up): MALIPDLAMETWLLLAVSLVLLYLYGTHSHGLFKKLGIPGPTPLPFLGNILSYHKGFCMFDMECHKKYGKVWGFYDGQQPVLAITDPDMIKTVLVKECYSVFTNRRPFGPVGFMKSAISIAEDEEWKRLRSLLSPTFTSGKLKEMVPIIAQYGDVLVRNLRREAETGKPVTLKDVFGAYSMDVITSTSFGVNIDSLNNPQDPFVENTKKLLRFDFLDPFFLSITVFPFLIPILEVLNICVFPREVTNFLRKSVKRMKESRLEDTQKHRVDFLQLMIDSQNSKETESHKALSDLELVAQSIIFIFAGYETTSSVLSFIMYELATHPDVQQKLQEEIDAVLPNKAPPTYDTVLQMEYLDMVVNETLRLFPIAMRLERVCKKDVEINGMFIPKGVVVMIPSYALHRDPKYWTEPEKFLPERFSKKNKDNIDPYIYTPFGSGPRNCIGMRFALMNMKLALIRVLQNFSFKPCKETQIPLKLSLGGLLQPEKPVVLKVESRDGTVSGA
# Procedure, shortened: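 20nM CYP3A4 + 25uM Luciferin-PPXE (=KM), 200mM KPO4; cpd 10 min RT; NADPH regen, 60 min RT; stop w/ detection buffer, 20 min; luminescence. Normalized to 57 uM ketoconazole.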
# [13] = qHTS Assay for Identification of Small Molecule Agonists for Hypoxia Response Element Signaling Pathway (AID 914; active means well fitted activation curve with a large enough effect in the signal ratio, with a control signal flat, not every such curve was filed as active; the % refers to the signal ratio; further: % of control where 0% means no effect); conditions: ME-180 (cervical carcinoma) HRE-bla reporter, beta-lactamase ratio, CoCl2, 17 h; activation: stronger effect = higher value
# Procedure, shortened: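 HRE-bla ME-180 assay for agonist-like enhancement of an EC50 CoCl2 stimulus: 17 h at 37 degrees Celsius, CCF4 for 2.5 h, ratiometric 460/530 nm signal converted to %Activity and fitted to AC50.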
# [14] = measured here: cell count channel max response
# [15] = measured here: lipid channel max response
Compound,Potency [1],"activity change, negative = inhibition [2]",Potency [3],"activity change, negative = inhibition [4]","activity, negative = inhibition [5]",Potency [6],outcome [7],Potency [8],"activity change, negative = inhibition [9]","max response [9, 14]","max response [9, 15]",Potency [10],Potency [11],Potency [12],activation [13]
O=C(Nc1cccc(F)c1)N1CC2(CCN(C(=O)c3csnn3)CC2)C1,> 11.4 µM (inactive),-24.7% (inactive),inactive,16.8% (inactive),-8.23% (inactive),> 46 µM (inactive),inactive,inactive,5.27% (inactive),2.11%,8.72%,inactive,,,
CC(C)NC(=O)N1CCC2(CC1)CCN(C(=O)c1ccco1)CC2,> 11.4 µM (inactive),-2.03% (inactive),inactive,12% (inactive),8.93% (inactive),> 46 µM (inactive),inactive,inactive,3.89% (inactive),8.07%,11.7%,inactive,,,
Cc1noc(C)c1C(=O)N1CCC2(CC1)CN(c1ccccc1)C2,> 11.4 µM (inactive),-19.3% (inactive),inactive,3.6% (inactive),-19% (inactive),> 46 µM (inactive),inactive,inactive,4.6% (inactive),-4.97%,1.75%,inactive,,,
COc1ccc(NC(=O)N2CC[C@@]3(CCCNC3)C2)cc1,> 11.4 µM (inactive),-15.6% (inactive),inactive,-5.59% (inactive),-0.259% (inactive),> 46 µM (inactive),inactive,inactive,-2.79% (inactive),-3.47%,-5.51%,inactive,,,
COC(=O)N1CCC2(CCN(Cc3cc(C(F)(F)F)cc(C(F)(F)F)c3)CC2)CC1,> 11.4 µM (inactive),-23.4% (inactive),inactive,-22.9% (inactive),0.155% (inactive),> 46 µM (inactive),inactive,,2.7% (inactive),-2.08%,2.77%,inactive,,,
Cn1cccc1C(=O)N1CCC2(CCN(C(=O)Nc3cccc(F)c3)CC2)CC1,> 11.4 µM (inactive),-12.6% (inactive),inactive,15.8% (inactive),-3.96% (inactive),> 46 µM (inactive),inactive,inactive,6.54% (inactive),18.2%,25.2%,inactive,,,
COc1ccc(Oc2ncc3ncc(=O)n(C[C@H]4CCCO4)c3n2)cc1,> 11.4 µM (inactive),-24.4% (inactive),6.31 µM (active),-8.98% (inactive),-26.1% (inactive),,inactive,inactive,-4.96% (inactive),9.86%,2.03%,inactive,> 9.22 µM (inactive),inactive,-21.9% (inactive)
